Laboratory results published in the supplement of paper PMC3545927.
The other results are listed elsewhere or left out. The true hit rate is not given.

B1: FS-760 (peptide)
chain: CADSGRKTRSAGNASASA
B2: FS-955 (peptide)
chain: CARMWRKTRSAGNASASA
B3: FS-2629 (peptide)
chain: CADSGRAYLPAGNASASA
B4: FS-1396 (peptide)
chain: CARFWRKTRSAGNASASA
B5: FS-857 (peptide)
chain: CARHMRMTRSAGNASASA
B6: HC855 (peptide)
chain: CARHLIFCHSAGNASASA
B7: HC1183 (peptide)
chain: CARIVGPRTCAGNASASA
B8: HC2309 (peptide)
chain: CAYVPCHRPSAGNASASA
B9: HC331 (peptide)
chain: CAPQAILDMIAGNASASA
B10: HC551 (peptide)
chain: CAKWVPGAVYAGNASASA
B11: HC15 (peptide)
chain: CAMEESSQHLAGNASASA
B12: HC2302 (peptide)
chain: CADQEVVTSTAGNASASA
B13: FS-954 (peptide)
chain: CARMWRKNRSAGNASASA
B14: FS-158 (peptide)
chain: CAFQARLTRSAGNASASA
B15: HC1699 (peptide)
chain: CAMPECSQHLAGNASASA
B16: HC713 (peptide)
chain: CADQDLVGWPAGNASASA
B17: FS-2603 (peptide)
chain: CARSKRAAPAAGNASASA
B18: FS-2458 (peptide)
chain: CARSKKDFEAAGNASASA
B19: FS-2604 (peptide)
chain: CARSKRALKQAGNASASA
B20: FS-1690 (peptide)
chain: CARDKRALKQAGNASASA
B21: HC1281 (peptide)
chain: CAITRVESENAGNASASA
B22: HC532 (peptide)
chain: CAQAEAALENAGNASASA
B23: FS-1935 (peptide)
chain: CARTKRELENAGNASASA
B24: HC22 (peptide)
chain: CAMEECGQHLAGNASASA
B25: FS-2133 (peptide)
chain: CARDKKSLLQAGNASASA
B26: FS-2808 (peptide)
chain: CARSKRASYVAGNASASA
B27: FS-3101 (peptide)
chain: CARSYRYALQAGNASASA
B28: FS-2652 (peptide)
chain: CARDKRWVKYAGNASASA
B29: FS-3170 (peptide)
chain: CARSKRRKYVAGNASASA
B30: FS-3207 (peptide)
chain: CARSKRREMQAGNASASA
B31: FS-3217 (peptide)
chain: CARDKRLAYSAGNASASA
B32: FS-2807 (peptide)
chain: CARSKRAQTQAGNASASA
B33: FS-2304 (peptide)
chain: CARSKRKKEVAGNASASA
B34: HC1629 (peptide)
chain: CARAAICGKYAGNASASA
B35: FS-1945 (peptide)
chain: CARDKRSALQAGNASASA
B36: HC1819 (peptide)
chain: CADPMEECSQAGNASASA
B37: HC2445 (peptide)
chain: CAELEVPCHRAGNASASA
B38: HC1478 (peptide)
chain: CAMGFSYDTRAGNASASA
B39: HC1866 (peptide)
chain: CATTMCSGSWAGNASASA
B40: HC2090 (peptide)
chain: CAVVCCSMSVAGNASASA
B41: FS-2525 (peptide)
chain: CARSKRVLWDAGNASASA
B42: FS-2523 (peptide)
chain: CARSKRALENAGNASASA
B43: FS-2205 (peptide)
chain: CARDKRKQRQAGNASASA
B44: FS-1691 (peptide)
chain: CARDKRKLGAAGNASASA
B45: FS-2306 (peptide)
chain: CARSKRRDANAGNASASA
B46: FS-3084 (peptide)
chain: CARSKRGTEDAGNASASA
B47: FS-1929 (peptide)
chain: CARSKRIWLDAGNASASA

Target: furin, P09958
Sequence (P09958 whole entry): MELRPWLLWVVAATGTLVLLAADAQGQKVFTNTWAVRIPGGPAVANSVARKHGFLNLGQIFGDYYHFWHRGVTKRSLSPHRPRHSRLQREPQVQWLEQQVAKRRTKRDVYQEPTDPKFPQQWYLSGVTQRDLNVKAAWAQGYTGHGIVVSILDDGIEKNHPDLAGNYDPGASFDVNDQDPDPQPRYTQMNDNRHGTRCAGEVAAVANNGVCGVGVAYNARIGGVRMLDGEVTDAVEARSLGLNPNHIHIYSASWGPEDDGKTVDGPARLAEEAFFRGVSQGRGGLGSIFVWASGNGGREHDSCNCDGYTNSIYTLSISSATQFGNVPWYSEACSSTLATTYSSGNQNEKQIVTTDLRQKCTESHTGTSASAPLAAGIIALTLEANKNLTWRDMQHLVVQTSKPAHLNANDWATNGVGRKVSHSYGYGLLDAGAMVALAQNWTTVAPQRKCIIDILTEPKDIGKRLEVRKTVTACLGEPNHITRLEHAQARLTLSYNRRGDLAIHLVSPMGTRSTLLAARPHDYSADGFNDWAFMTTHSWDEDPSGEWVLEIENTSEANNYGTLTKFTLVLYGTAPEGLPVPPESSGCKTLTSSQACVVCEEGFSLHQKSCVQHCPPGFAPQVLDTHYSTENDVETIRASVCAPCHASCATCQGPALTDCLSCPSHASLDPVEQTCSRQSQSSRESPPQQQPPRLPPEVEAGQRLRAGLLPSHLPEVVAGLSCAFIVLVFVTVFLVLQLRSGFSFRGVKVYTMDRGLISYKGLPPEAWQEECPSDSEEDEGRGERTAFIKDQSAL
Experiment: furin cleavage Z-score vs untreated control; higher = more cleavage, active = 3.5 or more, inactive = 1 or less, 8 variable residues between constant flanks
Experimental: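 Multiplexed peptide-cDNA fusion cleavage assay. 8-mer variable peptides flanked by constant Cys-Ala (N-term) and Ala-Gly-Asn-Ala-Ser-Ala-Ser-Ala (C-term) and conjugated to a cDNA oligonucleotide were bead-immobilised via the N-terminus. They were treated with purified furin at a 1:10 enzyme:substrate ratio in 50 mM HEPES pH 7.5, 1 mM CaCl2, 100 mM NaCl for 7.5, 15 or 30 min. Released cDNA was counted by next-generation sequencing, and log counts versus no-furin controls were lowess-adjusted and converted to robust Z-scores.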

Row | Sequence | furin cleavage Z-score (7.5 min) | furin cleavage Z-score (15 min) | furin cleavage Z-score (30 min)
1 | B1 | 9.82 (active) | 12.7 (active) | 9.11 (active)
2 | B2 | 13.5 (active) | 13.7 (active) | 10.7 (active)
3 | B3 | -0.794 (inactive) | -0.681 (inactive) | -1.79 (inactive)
4 | B4 | 13 (active) | 13.8 (active) | 10.1 (active)
5 | B5 | 13.4 (active) | 13.6 (active) | 9.7 (active)
6 | B6 | -0.853 (inactive) | 0.266 (inactive) | 0.481 (inactive)
7 | B7 | 0.967 (inactive) | -0.921 (inactive) | -0.233 (inactive)
8 | B8 | 1.57 | -0.807 (inactive) | 0.069 (inactive)
9 | B9 | -0.162 (inactive) | -2.41 (inactive) | -1.52 (inactive)
10 | B10 | -1.17 (inactive) | -1.76 (inactive) | -0.384 (inactive)
11 | B11 | 0.403 (inactive) | 2.52 | 1.06
12 | B12 | -0.902 (inactive) | -1.54 (inactive) | -1.12 (inactive)
13 | B13 | 7.39 (active) | 10 (active) | 7.6 (active)
14 | B14 | 10.8 (active) | 11.5 (active) | 9.98 (active)
15 | B15 | -0.692 (inactive) | -0.28 (inactive) | -0.904 (inactive)
16 | B16 | -0.0765 (inactive) | -0.565 (inactive) | 0.238 (inactive)
17 | B17 | 11.1 (active) | 9.91 (active) | 8.19 (active)
18 | B18 | 0.38 (inactive) | -0.117 (inactive) | -0.363 (inactive)
19 | B19 | 8.45 (active) | 11.8 (active) | 8.31 (active)
20 | B20 | 5.74 (active) | 8.75 (active) | 8.98 (active)
21 | B21 | -1.51 (inactive) | -1.29 (inactive) | 0.308 (inactive)
22 | B22 | 0.288 (inactive) | -0.4 (inactive) | -1.4 (inactive)
23 | B23 | 14.2 (active) | 14.2 (active) | 11.6 (active)
24 | B24 | 0.622 (inactive) | 0.186 (inactive) | 1.5

Row | Sequence | furin cleavage Z-score (7.5 min) | furin cleavage Z-score (15 min) | furin cleavage Z-score (30 min)
25 | B25 | 0.497 (inactive) | 0.302 (inactive) | -0.611 (inactive)
26 | B26 | 5.25 (active) | 9.12 (active) | 8.21 (active)
27 | B27 | 2.16 | -0.873 (inactive) | -0.277 (inactive)
28 | B28 | 0.63 (inactive) | 2.15 | 6.84 (active)
29 | B29 | -1.22 (inactive) | -0.271 (inactive) | 0.492 (inactive)
30 | B30 | 0.975 (inactive) | 0.582 (inactive) | 0.62 (inactive)
31 | B31 | -0.235 (inactive) | -0.255 (inactive) | 0.271 (inactive)
32 | B32 | 3.83 (active) | 4.65 (active) | 3.76 (active)
33 | B33 | 1.21 | -0.317 (inactive) | -0.337 (inactive)
34 | B34 | -0.897 (inactive) | -0.988 (inactive) | -0.655 (inactive)
35 | B35 | 8.56 (active) | 10.4 (active) | 8.42 (active)
36 | B36 | 0.273 (inactive) | -1.88 (inactive) | -0.65 (inactive)
37 | B37 | 0.172 (inactive) | 0.852 (inactive) | 0.435 (inactive)
38 | B38 | -0.658 (inactive) | -1.06 (inactive) | -0.421 (inactive)
39 | B39 | -0.934 (inactive) | -1.58 (inactive) | -0.286 (inactive)
40 | B40 | -0.627 (inactive) | 0.955 (inactive) | 1.16
41 | B41 | -1.38 (inactive) | -1.33 (inactive) | -0.22 (inactive)
42 | B42 | 9.22 (active) | 11 (active) | 8.18 (active)
43 | B43 | 1.77 | 4.76 (active) | 3.43
44 | B44 | -0.964 (inactive) | 0.648 (inactive) | 1.45
45 | B45 | -0.438 (inactive) | 0.401 (inactive) | 2.07
46 | B46 | 8.96 (active) | 9.33 (active) | 8.39 (active)
47 | B47 | 0.312 (inactive) | 0.0956 (inactive) | 0.362 (inactive)
